Source: PubChem BioAssay (NCI)
About 83,000 compounds went through this panel and 20% of them were active in at least one assay; those are over-represented in the sample as a whole.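 Negative percent growth values reflect cell death: -40 means 40% of the cells present at the start died, and -100 means all died.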 Unmarked numbers belong to inactive results. The source made the active and inactive calls. How the source made its calls: active means growth percent below 10; inactive means the rest.

Columns and labels:
Test in all cases: NCI-60 one-dose screen, 48 h (100 = growth as untreated, 0 = no growth, -100 = all killed)
Conditions in all cases: 10 µM unless noted
SK-MEL-2 melanoma = test system: SK-MEL-2 melanoma
EKVX NSCLC = test system: EKVX NSCLC
SN12C renal = test system: SN12C renal
UO-31 renal = test system: UO-31 renal
TK-10 renal = test system: TK-10 renal
ACHN renal = test system: ACHN renal
CAKI-1 renal = test system: CAKI-1 renal
A498 renal = test system: A498 renal
SR leukemia = test system: SR leukemia
RPMI-8226 leukemia = test system: RPMI-8226 leukemia
OVCAR-8 ovarian = test system: OVCAR-8 ovarian
OVCAR-5 ovarian = test system: OVCAR-5 ovarian
OVCAR-4 ovarian = test system: OVCAR-4 ovarian
SK-OV-3 ovarian = test system: SK-OV-3 ovarian
IGROV1 ovarian = test system: IGROV1 ovarian
OVCAR-3 ovarian = test system: OVCAR-3 ovarian
HS 578T breast = test system: HS 578T breast
NCI/ADR-RES ovarian = test system: NCI/ADR-RES ovarian
CCRF-CEM leukemia = test system: CCRF-CEM leukemia
MOLT-4 leukemia = test system: MOLT-4 leukemia

Row | Structure (SMILES) | growth (SK-MEL-2 melanoma) | growth (EKVX NSCLC) | growth (SN12C renal) | growth (UO-31 renal) | growth (TK-10 renal) | growth (ACHN renal) | growth (CAKI-1 renal) | growth (A498 renal) | growth (SR leukemia) | growth (RPMI-8226 leukemia) | growth (OVCAR-8 ovarian) | growth (OVCAR-5 ovarian) | growth (OVCAR-4 ovarian) | growth (SK-OV-3 ovarian) | growth (IGROV1 ovarian) | growth (OVCAR-3 ovarian) | growth (HS 578T breast) | growth (NCI/ADR-RES ovarian) | growth (CCRF-CEM leukemia) | growth (MOLT-4 leukemia)
1 | C=C1C(=O)C2CCN1CC2 | 105% | 103% | 101% | 89.1% | 99.9% | 86.8% | 92% | 97.6% | 26.1% | 93.8% | 110% | 99.6% | 101% | 105% | 122% | 85.2% | 101% | 104% | – | –
2 | CC(C)c1ncc([N+](=O)[O-])n1C | 127% | 126% | 109% | 85.3% | 114% | 102% | 94.4% | – | 106% | 102% | 97.5% | 103% | 117% | 112% | – | 125% | 80.1% | 108% | 102% | 104%
3 | CN(C)c1ccc2c(N(C)C)cc(N(C)C)nc2c1 | 143% | 75.8% | 83.1% | 50.3% | 104% | 76.5% | 68.6% | 78.9% | – | 69.8% | 78.3% | 102% | 72.1% | 87.5% | 103% | 93.6% | 100% | 77% | – | 80.3%
4 | COc1cccc2c1Cc1ccccc1-2 | 110% | 102% | 108% | 88.6% | 134% | 114% | 98.3% | – | 121% | 99.8% | 112% | 107% | 98.9% | 115% | 115% | 112% | 103% | 98.6% | 104% | 113%
5 | O=C1Nc2ccccc2/C1=C\c1ccccc1O | 107% | 56.4% | 92.5% | 51.3% | 124% | 85.4% | 88.6% | 105% | – | – | 91.1% | 94.4% | 80.9% | 94.7% | 17.9% | 89.3% | 86.2% | 84.9% | – | 74.6%
6 | CC(C)N(C(=O)c1ccccc1)C(C)C | 114% | 104% | 107% | 104% | 98.2% | 108% | 98.5% | 86.6% | 110% | 105% | 111% | 96.3% | 109% | 114% | 116% | 108% | 108% | 115% | – | –
7 | CC(C)(C)NCCC(O)c1cc(C(F)(F)F)nc2c(C(F)(F)F)cccc12 (stereo not drawn) | 102% | 86.7% | 84.7% | 45.7% | 82.9% | 67.2% | 75.4% | – | 121% | 95.7% | 83.6% | 77.8% | – | 89.3% | 71.7% | 75.9% | 65.5% | 84.6% | 94.5% | 89.6%
8 | O=C(NCc1ccco1)Nc1cccc2c(NC(=O)NCc3ccco3)cccc12 | 78.2% [100 µM] | 116% [100 µM] | 33.9% [100 µM] | 103% [100 µM] | 131% [100 µM] | 106% [100 µM] | 100% [100 µM] | – | 69.4% [100 µM] | 33.9% [100 µM] | -73.4% [100 µM] (active) | 66.4% [100 µM] | 92.3% [100 µM] | 111% [100 µM] | 66.3% [100 µM] | 97.5% [100 µM] | 88.2% [100 µM] | 103% [100 µM] | 44.7% [100 µM] | 59.1% [100 µM]
9 | Nc1ncnc(Nc2ccc(C(F)(F)F)cc2)n1 | 103% | 99.7% | 99.8% | 97.8% | 109% | 98.2% | 93.2% | – | 102% | 109% | 102% | 99.8% | 107% | 100% | 100% | 113% | 108% | 104% | 116% | 96.6%
10 | CCOC(=O)C(=O)CC(=O)c1ccccc1 | 96.9% | 97.4% | 100% | 85.3% | 113% | 94.8% | 95.4% | – | 79.7% | 98.4% | 101% | 95.1% | 104% | 111% | 93.3% | 106% | 106% | 93.1% | 114% | 104%
11 | Cc1cc2c3ccc(C)[n+](C)c3ccc2n1C | 92.4% | 20% | 22.4% | 27.1% | 65.6% | 79.4% | 58.1% | – | 15.4% | 21.2% | 30.3% | 68.2% | 62.6% | 35.9% | 54.7% | 47% | 38.6% | 88.3% | 36.7% | 25.2%
12 | Cc1ccc(N)c(S(=O)(=O)O)c1 | 84.3% | 110% | 100% | 92.1% | 128% | 102% | 90.8% | 118% | 79% | 90.2% | 103% | 89% | 83.7% | 103% | 206% | 106% | 113% | 94.5% | – | –
13 | CC12CCC3c4ccc(O)cc4CCC3C1CCC2=O (stereo not drawn) | 98.7% | 83.8% | 96.2% | 81.7% | 91.1% | 103% | 102% | – | 67.4% | 98.8% | 100% | 112% | 106% | 117% | – | 112% | 104% | 111% | 93.7% | 81.1%
14 | CCCCCCCCCCCCSC1=C(Cl)C(=O)C(OC)=C(OC)C1=O | 39.3% | 37.9% | 24.5% | 32.9% | 43.7% | 27.7% | 70.8% | 77.4% | – | – | 28.7% | 80% | 38.8% | 79.9% | 5.92% (active) | 38.8% | 67.3% | 34.9% | – | -4.73% (active)
15 | Cc1c(Cl)cccc1NC(=S)NC(=O)c1ccccc1 | 96% | 71.6% | 98.6% | 85.5% | 93.5% | 113% | 79.4% | – | 88.4% | 73.6% | 92.2% | 109% | – | 95.2% | 118% | 103% | 109% | 104% | 95.3% | 83.9%
